The record followed here is PubChem BioAssay (NCATS).

Values without a mark were called inactive. Inconclusive results are not listed. The source made the active and inactive calls. Unless noted, calls follow the shape of the dose curve; as a rule, active = well fitted curve in the direction sought with a large enough effect; inconclusive = small, poorly fitted or top-dose-only effect, or another doubt; inactive = no such curve, though single readings can be large; an effect the other way counts as inactive or inconclusive.

In one experiment the test system is WaGa. In words: qHTS assay to identify novel small-molecules to repurpose for Merkel cell carcinoma treatment (AID 1296009). Also: nearly all actives have a fitted effect of over 60% in size. Also: potency is read from the fitted curve at half-maximal effect. As to conditions: MCC and control cell lines, CellTiter-Glo viability, 72 h; series mostly up to 46 µM. Summed up:
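After compound transfer in DMSO, plates were kept 72 hr at 37 degree celsius. Luminescent ATP signal from CellTiter-Glo served as viability measure, normalized against DMSO and no-cell controls.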

The subject of another experiment is C33A. The experiment is described as follows: Primary qHTS to identify gynecologic anti-cancer compounds using libraries of approved drugs and bioactive compounds (AID 1345084). Also: nearly all actives have a fitted effect of over 55% in size. Also: potency is read from the fitted curve at half-maximal effect. The following applies: Gynecologic cancer cell panel viability, ATPlite luminescence, 48 h; series mostly up to 57.5 µM. Summed up: (§1)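 ATP-based viability (ATPlite), 1,000 cells/well, 16 h pre-incubation, 48 h compound at 37 C, 5% CO2, 15 min RT before read.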
For orientation: Quantitative high-throughput screening tests each substance at several concentrations.

The test system of a further experiment is CAOV3. Described as above. The following applies: Gynecologic cancer cell panel viability, ATPlite luminescence, 48 h; series mostly up to 57.5 µM. The method in brief:
as §1
A general note: Cellular ATP, detected with luciferase, serves as a proxy for viable cell number.

Another experiment concerns CASKI. Described as above. The following applies: Gynecologic cancer cell panel viability, ATPlite luminescence, 48 h; series mostly up to 57.5 µM. Summed up:
as §1

The next experiment deals with Es-2. The description is as above. As to conditions: Gynecologic cancer cell panel viability, ATPlite luminescence, 48 h; series mostly up to 57.5 µM. Summed up:
as §1

The test system of another experiment is HeLa. The description is as above. As to conditions: Gynecologic cancer cell panel viability, ATPlite luminescence, 48 h; series mostly up to 57.5 µM. Summed up:
as §1

Another experiment concerns Hek293T. The experiment is described as above. The following applies: Gynecologic cancer cell panel viability, ATPlite luminescence, 48 h, control line for the selectivity index; series mostly up to 57.5 µM. The method in brief: as §1
The subject of another experiment is JEG-3. The description is as above. As to conditions: Gynecologic cancer cell panel viability, ATPlite luminescence, 48 h; series mostly up to 57.5 µM. The method in brief:
as §1

The subject of a further experiment is OV90. Described as above. The following applies: Gynecologic cancer cell panel viability, ATPlite luminescence, 48 h; series mostly up to 57.5 µM. The method in brief:
as §1

A further experiment relates to PA-1. Described as above. The following applies: Gynecologic cancer cell panel viability, ATPlite luminescence, 48 h; series mostly up to 57.5 µM. Summed up: as §1
The subject of the next experiment is SKOV3. The description is as above. The following applies: Gynecologic cancer cell panel viability, ATPlite luminescence, 48 h; series mostly up to 57.5 µM. The method in brief:
as §1

Another experiment deals with Tov-21-G. The experiment is described as above. As to conditions: Gynecologic cancer cell panel viability, ATPlite luminescence, 48 h; series mostly up to 57.5 µM. Summed up:
as §1

For the next experiment, the system named is Tov112D. The experiment is described as above. The following applies: Gynecologic cancer cell panel viability, ATPlite luminescence, 48 h; series mostly up to 57.5 µM. Summed up:
as §1

The nature of experiment [1]: Drug repurposing screens with cells derived from glioblastoma tumor samples (AID 1345199). Also: nearly all actives have a fitted effect of over 40% in size. Also: potency is read from the fitted curve at half-maximal effect. As to activity, negative = cell killing: % is scaled to controls: 0 for no effect and ±100 for the full control effect. The following applies: GBM patient neurospheres viability, ATP luminescence, 48 h. The method in brief: (§2)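 Four patient lines of CD133+ GBM neurospheres were screened at several concentrations; hits were retested in those lines plus three slower-growing GBM lines, using 48-hour treatment and ATP-based viability.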

The target in experiment [2] is Nuclear receptor subfamily 1 group I member 2 (Rattus norvegicus) (UniProt Q9R1A7). In words: qHTS assay for small molecule activators of the rat pregnane X receptor (rPXR) signaling pathway (AID 651751; call rule not given here; also: 0% is about no effect). As to conditions: rPXR reporter cells, luciferase (One-Glo), 24 h.
Experiment [3] in a line: qHTS assay for small molecule activators of the human pregnane X receptor (PXR) signaling pathway (AID 720659; call rule not given here; also: 0% is about no effect).
The next experiment concerns astro. The experiment is described as follows: Drug repurposing screens with cells derived from glioblastoma tumor samples (AID 1345199). Also: nearly all actives have a fitted effect of over 40% in size. Also: potency is read from the fitted curve at half-maximal effect. As to activity, negative = cell killing: % is scaled to controls: 0 for no effect and ±100 for the full control effect. The following applies: viability, ATP luminescence, 48 h; series mostly up to 45.9 µM. Summed up: as §2
Experiment [4] in a line: qHTS assay to identify inhibitors of the type 1 interferon - major histocompatibility complex class I in skeletal muscle: Counter screen cell viability and HiBit confirmation (AID 1347412). Also: potency is read from the fitted curve at half-maximal effect; nearly all actives have a fitted effect of over 60% in size. The following applies: iHSKM muscle cells + IFN-b, HiBiT or CellTiter-Glo, 24 h. Summed up:
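CRISPR HLA-B*08:01-HiBit immortalized human myoblasts (C25cl48) stimulated with 4 ng/ml IFN-beta and compounds (12-point 1:3, top 46 uM final) for 24 h at 37 C. Duplicate plates read by HiBit lytic luminescence or CellTiter Glo ATP.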

Setting [5] is: at 45.9 µM (top of the series), tumour line B.
[6] abbreviates: at 45.9 µM (top of the series), tumour line D.
[7] abbreviates: at 46 µM (top of the series), tumour line A.
Setting [8] is: at 46.1 µM (top of the series), tumour line C.

Sequence of Nuclear receptor subfamily 1 group I member 2 (Rattus norvegicus) (Q9R1A7 whole entry, looked up): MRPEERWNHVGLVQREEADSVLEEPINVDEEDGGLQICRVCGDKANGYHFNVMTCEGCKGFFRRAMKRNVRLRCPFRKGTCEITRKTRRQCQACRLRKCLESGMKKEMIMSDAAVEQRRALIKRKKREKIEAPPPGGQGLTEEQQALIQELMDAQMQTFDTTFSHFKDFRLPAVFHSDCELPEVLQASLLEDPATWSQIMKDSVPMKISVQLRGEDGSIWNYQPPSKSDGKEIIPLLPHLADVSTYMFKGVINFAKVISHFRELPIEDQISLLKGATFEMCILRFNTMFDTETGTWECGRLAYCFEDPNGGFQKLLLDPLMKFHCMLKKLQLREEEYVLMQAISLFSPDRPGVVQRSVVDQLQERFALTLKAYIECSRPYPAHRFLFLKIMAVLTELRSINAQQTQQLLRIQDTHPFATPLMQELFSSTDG

On to `CCCCCCCCCCCCCCCC(=O)OC(C)C`, for which the Potency entry with WaGa, in the experiment with C33A, with CAOV3, with CASKI, in the experiment with Es-2 and in the experiment on HeLa was “inactive” each time. Also, the Potency entry in the experiment with Hek293T, in the experiment on JEG-3, in the experiment on OV90, in the experiment on PA-1, with SKOV3 and with Tov-21-G was “inactive” each time. In addition, the Potency result with Tov112D was “inactive”. Also, the activity, negative = cell killing in experiment [1] (setting [5]) is -2.41%; in experiment [1] (setting [6]), -2.14%; in [1] (setting [7]), -26.7%; in [1] (setting [8]), 4.29%. For the same molecule, the max response in [2] is -0.444%. For the same molecule, the molecule was called inactive in experiment [3].

Consider `O=C(O)/C=C\C(=O)O`, for which the Potency result with WaGa, with C33A, with CAOV3, with CASKI, with Es-2 and in the experiment on HeLa was “inactive” throughout. Moreover, the Potency entry in the experiment with Hek293T, with JEG-3, with OV90, with PA-1, in the experiment with SKOV3 and in the experiment on Tov-21-G was “inactive” each time. Further, the Potency entry in the experiment with Tov112D is “inactive”. Further, the max response in experiment [2] was 4.35%. Moreover, the result in experiment [3] was inactive.

As to `CCOc1ccc2nc(S(N)(=O)=O)sc2c1`, the Potency result with WaGa, in the experiment on C33A, with CAOV3, with CASKI, in the experiment on Es-2 and in the experiment with HeLa was “inactive” in each case. Further, the Potency result in the experiment with Hek293T, in the experiment with JEG-3, with OV90, with PA-1, in the experiment on Tov-21-G and in the experiment with Tov112D was “inactive” throughout. Further, the Potency result with astro was “inactive”. Besides, the activity, negative = cell killing in experiment [1] (setting [5]) was -0.995%; in [1] (setting [6]), -17.7%; in [1] (setting [8]), 1.48%.

For `CCCCCCCCCCCC(=O)[O][Sn]([CH2]CCC)([CH2]CCC)[O]C(=O)CCCCCCCCCCC`, the Potency result with WaGa, with C33A, with CAOV3, in the experiment with CASKI, with Es-2 and in the experiment on HeLa was “inactive” throughout. Moreover, the Potency result in the experiment with Hek293T, in the experiment with JEG-3, with OV90, with PA-1, with SKOV3 and in the experiment with Tov-21-G was “inactive” each time. Further, the Potency result with Tov112D and with astro was “inactive” throughout. Moreover, the activity, negative = cell killing in experiment [1] (setting [5]) is -6.49%; in [1] (setting [6]), -3.33%; in [1] (setting [7]) it was -28.7%; in experiment [1] (setting [8]) it was -3.83%.

Consider `[O-][n+]1ccccc1SSc1cccc[n+]1[O-]`, for which the Potency in the experiment on WaGa is 517 nM (active); in the experiment with C33A it was 1120 nM (active); in the experiment on CAOV3, 2820 nM (active); in the experiment on CASKI it was 2510 nM (active); in the experiment with Es-2 it was 1000 nM (active); with Hek293T, 501 nM (active). In addition, the Potency in the experiment with JEG-3 was 2000 nM (active); in the experiment with OV90, 1780 nM (active); in the experiment with PA-1, 1260 nM (active); in the experiment on SKOV3, 794 nM (active); with Tov-21-G, 1410 nM (active); in the experiment with Tov112D, 2820 nM (active). Also, the Potency is 7080 nM (active) in experiment [1] (tumour line A); 15800 nM (active) in experiment [1] (tumour line B); 7080 nM (active) in [1] (tumour line D); 496 nM (active) in experiment [4] (HiBiT); 991 nM (active) in experiment [4] (Viability). The Potency entry with HeLa was “inactive”. For the same molecule, the activity, negative = cell killing in [1] (setting [8]) was -16.3%.

`CN(C)[C@@H]1C(=O)C(C(=O)NCN2CCCC2)=C(O)[C@@]2(O)C(=O)C3=C(O)c4c(O)cccc4[C@@](C)(O)C3C[C@@H]12` (stereo partly drawn): the Potency result with WaGa, with C33A, in the experiment with CAOV3, in the experiment on CASKI, in the experiment on Es-2 and in the experiment on HeLa was “inactive” throughout. For the same molecule, the Potency result with Hek293T, in the experiment on JEG-3, in the experiment on OV90, in the experiment on PA-1, in the experiment on SKOV3 and in the experiment on Tov-21-G was “inactive” in each case. Moreover, the Potency entry with Tov112D and in the experiment on astro was “inactive” in each case. Besides, the activity, negative = cell killing is -9.38% in [1] (at 20 µM (top of the series), tumour line C); -5.39% in experiment [1] (at 21.2 µM (top of the series), tumour line B); 11.2% in experiment [1] (at 21.2 µM (top of the series), tumour line D); -7.96% in experiment [1] (at 21.3 µM (top of the series), tumour line A); -10.2% in experiment [1] (setting [5]); -31.8% in experiment [1] (setting [6]). Besides, the activity, negative = cell killing in experiment [1] (setting [8]) is 27.9%.
